hcDAF12 agonist = activators of H. contortus DAF-12 nuclear receptor. HEK293 hcDAF-12 lit1-tk-luc reporter, luminescence; 0% DMSO, 100% Δ7-dafachronic acid. activation, % at 6.8 µM. 370,000 tested, 1.4% active;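 active means activation above the mean of all tested compounds plus 3 SD, cut at about 5.5% in these data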;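 further: 100% = response to 3 µM Δ7-dafachronic acid high control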
DAX1 inh-1 = inhibitors of human orphan nuclear receptor DAX1 (NR0B1). AID 504766. inhibition, % at 6.75 µM. 340,000 tested, 0.99% active. P51843. HEK293 Gal4-DAX1 luciferase reporter, luminescence;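 active means inhibition above the mean over all tested compounds plus 3 SD, cut at about 4.2% in these data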;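 further: 0% = DAX1-transfected cells with DMSO and 100% = empty-vector control cells with DMSO; inhibition shows as a rise in luminescence from relieved DAX1 repression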
Target sequence (P51843 207-470 limits assumed): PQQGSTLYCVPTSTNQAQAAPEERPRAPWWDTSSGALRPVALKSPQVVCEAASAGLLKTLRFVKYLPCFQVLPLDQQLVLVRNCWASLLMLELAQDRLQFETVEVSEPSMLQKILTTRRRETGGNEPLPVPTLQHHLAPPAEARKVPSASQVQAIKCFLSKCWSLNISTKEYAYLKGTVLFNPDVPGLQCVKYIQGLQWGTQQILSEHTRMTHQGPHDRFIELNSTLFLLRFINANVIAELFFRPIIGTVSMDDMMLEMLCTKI
hgDAF-12 ag = hgDAF-12 agonism, primary luciferase screen; HEK293 GAL4-hgDAF12 UAS-luciferase reporter, agonist luminescence; normalized to butyrate control; activation, % at 6.8 µM; 370,000 tested, 1.8% active; AID 687014;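 active means activation above a cutoff set at the mean of all screened compounds plus 3 SD, cut at about 10% in these data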;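 further: 0% = DMSO wells and 100% = sodium butyrate wells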
DAX1 inh-2 = DAX1 (NR0B1) inhibition, primary screen. HEK293T StAR-luciferase reporter, SF-1/DAX-1 repression relief. inhibition, % at 6.8 µM. AID 652010. 370,000 tested, 1.1% active;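 active means inhibition above the mean over all tested compounds plus 3 SD, cut at about 3.6% in these data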;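 further: 0% = DAX-1 cells with DMSO and 100% = cells lacking DAX-1 with DMSO; higher inhibition means more luminescence from relief of DAX-1 repression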
ssDAF-12 act = activators of S. stercoralis DAF-12 nuclear receptor | HEK293 ssDAF-12/GRIP1 lit1-tk-luc reporter, luminescence; % of 3 µM dafachronic acid response | activation, % at 6.8 µM | 370,000 tested, 1% active | AID 652126;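 active means activation above the mean over all tested compounds plus 3 SD, cut at about 0.9% in these data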;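 further: 0% = DMSO-only wells and 100% = 3 µM delta7-dafachronic acid wells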
* = called active by the depositor; · = no result shown. Shown are actives, neighbours in structure and some others; about 4.1% of the full set was active somewhere.

SMILES	hcDAF12 agonist	DAX1 inh-1	hgDAF-12 ag	DAX1 inh-2	ssDAF-12 act
Nc1ccn([C@@H]2O[C@H](C(=O)N[C@H](Cc3ccccc3)C(=O)N3CCN(CC(=O)N4CCCC4)CC3)[C@@H](O)[C@H]2O)c(=O)n1	0	·	-2	-1	-1
N#CCc1cc2ccc3cccc4ccc(c1)c2c34	0	7.0*	-2	0	-1
CN(C(=O)c1ccco1)c1nc(-c2ccc(F)cc2)cs1	4	5.2*	8	2	0
Cc1ccc(NC(=S)NCc2ccc3c(c2)OCO3)cc1	-1	2	0	1	0
O=c1c(C=NCc2ccccc2)c(NCc2ccccc2)nc2ccccn12	0	4.5*	-1	-1	-1
O=C(Nc1ccccc1OC(F)F)c1ccccc1	-1	1	-3	0	-1
CC(=O)Nc1cc(C(=O)OCC(=O)c2ccccc2)ccc1C	7.0*	0	12*	4	0
O=C(CCCC(=O)N1CCN(c2ccccc2F)CC1)N1CCN(c2ccccc2F)CC1	-2	2	-1	1	-1
C[n+]1c(/C=C/c2ccc3c(c2)OCO3)ccc2ccccc21	-2	6.0*	-6	-1	-3
CC(C)C(=O)Nc1c(-c2ccccc2)c(=O)c2ccccc2n1C	2	1	0	0	-2
FC(F)Oc1ccc(NC(=S)N2CCc3ccccc32)cc1	4	0	6	0	1.4*
CC(CN1CCN(Cc2ccccc2)CC1)c1ccccc1 (stereo not drawn)	-1	1	1	0	-1
O=C(O)COc1ccccc1C=NNC(=O)Cc1cc(=O)[nH][nH]1	0	·	1	1	0
O=C(/C=C/Nc1ccc(S(=O)(=O)Nc2ncccn2)cc1)c1cccs1	4	5.7*	8	1	-1
C/C(=N\NC(=O)c1ccc(Cl)cc1)c1ccc(N2CCOCC2)cc1	1	0	7	0	-1
CN(C)C(=O)c1ccc(NC(=O)c2cccc(-n3cnnn3)c2)cc1	-1	1	0	0	-1
C=CCN(C(=O)CNC(=O)c1ccco1)C(C(=O)NC1CCCC1)c1cccs1 (stereo not drawn)	-2	1	-4	1	-2
CC(C)(C)c1ccc(S(=O)(=O)N2CCC(c3cn4ccccc4n3)CC2)cc1	-2	·	3	-1	0
C/C(=N\NC(=O)c1ccc(CN2CCOCC2)cc1)c1ccc(NC(=O)c2ccccc2)cc1	5	0	11*	3	-1
CC(C)[C@H](NC(=O)c1ccc(Cl)c([N+](=O)[O-])c1)C(=O)NCc1ccc(F)cc1	1	4.6*	2	0	-1
CC1CCCC(C)N1C(=O)COC(=O)c1ccc2ccccc2n1 (stereo not drawn)	1	0	0	-1	-1
O=C(NCc1ccc(F)cc1)c1c2c(nc3ccccc13)CCN(Cc1ccccc1)C2	4	4.8*	-2	0	-1
CC(C)(C)N(NC(=O)Nc1cccc(F)c1)C(=O)c1ccccc1Cl	0	·	0	0	-1
CCc1ccc2nc(NC(=O)c3ccc(N4C(=O)CCC4=O)cc3)sc2c1	0	4.4*	0	0	0
COc1ccccc1N1CCN(/N=C\c2ccccc2)CC1	3	5.1*	5	1	-1
SMILES	hcDAF12 agonist	DAX1 inh-1	hgDAF-12 ag	DAX1 inh-2	ssDAF-12 act
O=C(NCCN1CCCCC1)Nc1ccc([N+](=O)[O-])cc1	0	8.7*	0	-1	-1
Cc1ccccc1Nc1nc(N)nc(COC(=O)c2ccco2)n1	3	3	12*	2	0
CN1CCN(C(=O)CSc2ccc(Cl)cc2)CC1	2	4.6*	9	1	-1
CS(=O)(=O)OC12CCCN(C1)/C(=C/c1ccc(Cl)cc1)C2 (stereo not drawn)	1	·	2	0	-1
CCOC(=O)COn1c(=O)c(-c2cccs2)[n+]([O-])c2ccccc21	0	0	2	0	-1
O=C1c2ccccc2C(=O)C12OC2c1ccc(Cl)cc1Cl (stereo not drawn)	5	1	-1	0	1.5*
CCc1ccccc1NC(=O)CSc1n[nH]c(C)c1[N+](=O)[O-]	-2	5.3*	-2	0	-1
Cc1c(-c2nc(-c3ccc(C(C)(C)C)cc3)no2)n(C)oc1=O	5.7*	-1	12*	3	2.1*
Cn1c(NC(=O)c2ccco2)c(-c2ccccc2)c(=O)c2ccccc21	1	4.2*	0	0	0
O=C(CN(Cc1ccco1)C(=O)c1cccc(F)c1)Nc1ccccc1C(F)(F)F	0	1	0	3.7*	-1
C/C(=C\c1ccccc1)C(=O)Nc1cc(C)on1	1	0	11*	0	-1
O=C(COc1ccc(Cl)cc1)Nc1ccc(Cl)cn1	0	1	5	2	-1
CCCC1CCC(=NNC(=O)OC(C)(C)C)CC1 (stereo not drawn)	0	5.8*	8	1	-1
Cc1ccc(OCC(=O)Nc2ccc(C(=O)Nc3ccccc3C(=O)O)cc2)cc1C	0	-1	11*	2	0
O=[N+]([O-])c1ccccc1N=Nc1c(O)[nH]c2ccc(F)cc12	3	1	7	3	0
C[C@]12CCC[C@H](O1)c1c(cc3c(c1O)C(=O)c1c(O)cc(O)cc1C3=O)O2	-1	5.1*	0	1	-1
O=C1NC2(CCCCC2)C(=O)N1c1ccccc1	-1	5.8*	0	-1	-1
Fc1ccccc1COc1ccc(Br)cc1CNCC1CCCO1 (stereo not drawn)	-2	1	4	-1	-2
CCOc1cc(N2CCOCC2)c(OCC)cc1NC(=O)c1ccc2ccccc2n1	3	0	6	2	0.9*
CN(C)c1ccc(N=Nc2ccc(C(=O)O)cc2)cc1	5	-5	9	2	0
Oc1ccc(N=Nc2c(O)ccc3ccccc23)cc1	-1	-1	-3	0	-2
Fc1cccc(F)c1[B-](F)(F)F	-1	0	11*	1	-1
Nc1ccc2c(c1)sc1ccccc12	3	1	11*	2	-1
O=C(NC1CCCCC1)N1CCC(n2c(=O)[nH]c3ccccc32)CC1	-2	2	0	-1	-1
COC(=O)CNC(=O)CN1C(=O)N(c2ccccc2)C(N(O)C(=O)Nc2ccccc2)C1(C)C (stereo not drawn)	0	-1	0	0	-1
N#CCSc1nnc(-c2ccc3c(c2)OCO3)o1	-2	0	0	1	-1
NC(=O)CSc1nnc(-c2cccs2)n1Cc1ccco1	-1	5.5*	-1	0	-2
